# Test results published in PubChem BioAssay.
# Active and inactive are the calls of the source. Unless noted, how the calls were made is not given here.
# Legend:
# [1] = tested on: Wnt5a (protein binding on small-molecule microarray); experiment: Wnt5a binders on small-molecule microarray, primary screen, biophysical, 635/667 nm fluorescence (AID 1142); conditions: 635 nm fluorescence, higher = more signal;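 further: fluorescence read at 667 nm with signal to noise per printed feature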
# [2] = cell viability in Huh7 cells, primary screen, cytotoxicity control for HCV replication inhibitor project, CellTiter-Glo luminescence, basal, 48 h (AID 1143); conditions: Huh7 HCV replicon, higher = more signal, called active from +8 up or from −8 down;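 further: Huh7 hepatoma cells carrying a hepatitis C replication reporter with no stimulus; test concentration not given here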
# [3] = P. aeruginosa biofilm formation inhibitors, primary screen, PAO1 strain, BacTiter-Glo luminescence, LB-PBS (AID 1144); conditions: 12 h, higher = more signal
# [4] = CREB reporter modulators without forskolin, primary screen, cell-based, PC12, CRE-LacZ reporter, unstimulated (AID 1145); conditions: no forskolin, luminescence, 4.5 h, higher = more signal, called active from +8 up or from −8 down
# [5] = CREB reporter modulators under forskolin, primary screen, cell-based, PC12, CRE-LacZ reporter, forskolin-stimulated (AID 1146); conditions: luminescence, 4.5 h, higher = more signal, called active from +8 up or from −8 down;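 further: PC12 cells with 6xCRE LacZ reporter stimulated by forskolin 10 µM; beta-galactosidase reporter signal reflecting CREB driven transcription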
# [6] = biological target: Streptavidin (Streptomyces avidinii) (UniProt P22629); experiment: streptavidin binders on small-molecule microarray, primary screen, artefact control for SMM compound annotation, biophysical, 635/667 nm fluorescence (AID 1147); conditions: streptavidin binding, higher = more signal;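 further: signal reflects streptavidin binding to arrayed compounds as a control protein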
# [7] = small-molecule binders of probe aInhba, primary screen, biochemical, small-molecule microarray, 635/667 nm fluorescence (AID 1148); conditions: higher = more signal;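 further: score merges 667nm spot fluorescence with signal-to-noise for antibody binding to printed compounds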
# Torsin-1A (Homo sapiens) [8] = biological target: Torsin-1A (Homo sapiens) (UniProt O14656); experiment: torsin A binders from cell lysate, primary screen, small-molecule microarray, wild-type, 635/667 nm (AID 1149); conditions: COS7 hTOR1A-WT lysate, 635 nm fluorescence, higher = more signal
# Torsin-1A (Homo sapiens) [9] = biological target: Torsin-1A (Homo sapiens) (UniProt O14656); experiment: small-molecule binders of mutant TOR1A in lysate, primary screen, cell lysate, small-molecule microarray, COS7 lysate, 635/667 nm fluorescence (AID 1150); conditions: COS7 hTOR1A mutant lysate, 635 nm fluorescence, higher = more signal;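 further: score pools 667 nm emission and signal to noise measuring lysate protein binding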
# [10] = tested on: Sonic hedgehog protein (Shh); experiment: small-molecule binders of Shh protein, primary screen, biochemical, small-molecule microarray, 635/667 nm fluorescence (AID 1151); conditions: small-molecule microarray binding, 635 nm fluorescence; higher = more signal;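 further: Shh protein binding to compounds spotted on small-molecule microarray slides; score combines spot fluorescence intensity with signal-to-noise across triplicate slides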
# Torsin-1A (Homo sapiens), sequence (O14656 whole entry, looked up): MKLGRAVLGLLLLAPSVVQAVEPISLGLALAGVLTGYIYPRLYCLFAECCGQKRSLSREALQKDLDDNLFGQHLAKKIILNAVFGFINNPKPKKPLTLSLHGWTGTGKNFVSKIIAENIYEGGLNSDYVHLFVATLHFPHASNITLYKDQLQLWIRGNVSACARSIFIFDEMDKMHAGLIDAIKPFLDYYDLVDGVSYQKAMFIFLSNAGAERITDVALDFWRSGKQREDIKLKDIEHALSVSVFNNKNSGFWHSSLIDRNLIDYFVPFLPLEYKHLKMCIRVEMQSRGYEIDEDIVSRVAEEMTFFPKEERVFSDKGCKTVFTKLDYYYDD
# Streptavidin (Streptomyces avidinii), sequence (P22629 whole entry, looked up): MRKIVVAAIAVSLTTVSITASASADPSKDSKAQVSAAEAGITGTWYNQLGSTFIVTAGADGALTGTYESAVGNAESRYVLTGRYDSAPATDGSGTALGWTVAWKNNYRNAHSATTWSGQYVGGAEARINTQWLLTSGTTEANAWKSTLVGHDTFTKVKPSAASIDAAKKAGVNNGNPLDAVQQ
SMILES,composite z-score [1],z-score [2],z-score [3],z-score [4],z-score [5],composite z-score [6],composite z-score [7],composite z-score (Torsin-1A (Homo sapiens) [8]),composite z-score (Torsin-1A (Homo sapiens) [9]),composite z-score [10]
CC(C)=CCCC(C)=CC(O)C1C=CC2C(=O)N(c3ccccc3)C(=O)C2N1Nc1ccc(C(C)C)cc1 (stereo not given),0.15,-0.11 (inactive),-0.603 (inactive),0.44 (inactive),0.204 (inactive),1.33,-0.0087,-0.728,-0.151,-0.309
CCOC(=O)C[C@H]1[C@H](OC(=O)c2ccc(C(=O)c3ccccc3)cc2)[C@@H](NC(=O)c2ccccc2)c2cc(OCCCO)ccc2N1C(=O)c1ccccc1,0.261,-0.622 (inactive),-0.948 (inactive),-0.346 (inactive),1.13 (inactive),0.512,0.0541,0.138,0.628,0.907
CCOC(=O)C1=CC[C@H]2C(=O)N(c3ccccc3)C(=O)[C@@H]12,0.125,-0.321 (inactive),0.96 (inactive),0.836 (inactive),-0.0473 (inactive),0.9,0.19,0.079,1.08,0.814
Cc1ccc(S(=O)(=O)N2C[C@@H](C(=O)O)[C@H](Sc3ccccc3)C[C@H]2c2ccccc2)cc1,0.731,-0.763 (inactive),-0.103 (inactive),-0.667 (inactive),-0.356 (inactive),1.26,0.0403,0.301,0.714,-0.156
CC(=O)NCCCC[C@@H]1NC(=O)[C@H]2C[C@@H](C(=O)O)[C@@H](c3ccc(O)cc3)N2C1=O,0.176,-0.798 (inactive),-0.0331 (inactive),5.71 (inactive),7.82 (inactive),0.481,0.0589,0.928,1.69,2.02
O=C1O[C@H](c2ccccc2)[C@H](c2ccccc2)N2[C@H]1[C@@H](C(=O)NC[C@H](O)c1ccccc1)[C@]1(C(=O)Nc3ccc(C#CC4=CCCCC4)cc31)[C@H]2c1ccccc1OCCO,0.401,-6.13 (inactive),-0.297 (inactive),-0.0784 (inactive),-0.0119 (inactive),0.787,0.0659,0.0585,0.223,0.134
Cc1c(NC(=O)/C(C#N)=C/c2cccc([N+](=O)[O-])c2)c(=O)n(-c2ccccc2)n1C,0.233,-3.67 (inactive),-1.97 (inactive),-0.554 (inactive),-1.47 (inactive),0.891,-0.0774,0.659,1.12,0.478
COC(=O)[C@@]1(Cc2ccc(OC)cc2)[C@H]2c3cc(C(=O)N4CCCC4)n(CCCNc4ncc(C(F)(F)F)cc4Cl)c3C[C@H]2CN1C(=O)c1ccccc1,1.53,-3.28 (inactive),0.0557 (inactive),0.769 (inactive),0.627 (inactive),1.25,0.826,0.0188,0.27,-0.418
C=CC[C@]12N=C(c3ccc(OCCCO)cc3)O[C@H]1c1ccccc1N(CCS(=O)(=O)c1ccccc1)C2=O,0.382,-3.24 (inactive),-0.438 (inactive),-1.04 (inactive),-1.87 (inactive),1.07,-0.101,0.695,0.79,1.39
O=C1OCC=C[C@H]2OC34C=CCN(Cn5nnc6ccccc65)C(=O)[C@H]3N(CCCCCO)C(=O)[C@@H]4[C@@H]12 (stereo not given in full),0.238,-0.17 (inactive),-1.03 (inactive),-0.623 (inactive),-0.29 (inactive),-0.573,-0.348,-0.884,-1.08,-0.502
C=C(CCCC)C(=O)CC[C@@H](OC(C)=O)c1ccc(CO)o1,0.52,-1.56 (inactive),-0.905 (inactive),-0.35 (inactive),0.516 (inactive),-0.918,-0.154,-0.0372,0.232,1.95
COC(=O)[C@@]1(Cc2ccc(OC)cc2)[C@H]2c3cc(C(=O)N(C)C)n(Cc4ccc(C(F)(F)F)nc4)c3C[C@H]2CN1C(=O)c1ccccc1,0.24,0.398 (inactive),-0.123 (inactive),0.59 (inactive),1.54 (inactive),0.365,0.397,-0.0912,0.0628,-0.709
C=CC[C@]1(C(=O)NCc2ccccc2)N=C(c2ccc(OCCCO)cc2)O[C@H]1c1ccccc1CN=[N+]=[N-],0.625,-3.52 (inactive),-0.728 (inactive),0.857 (inactive),-0.116 (inactive),0.866,0.682,-0.221,0.631,-0.251
COCC(=C=CC[C@H](O)c1cccc(OCCO)c1)CCO,0.461,0.15 (inactive),-0.833 (inactive),0.0281 (inactive),0.324 (inactive),-0.33,-0.12,-0.744,-0.434,1.81
